SMILES strings stand for the structures. The source made the active and inactive calls. Rule for the calls: active = hit-call score of the fitted dose curve at least 0.9, where 1 is the maximum; inactive = score below 0.9.

In general, AC50 refers to the concentration giving half of the maximal activity seen.

Holding throughout (conditions): mRNA level, 48 h; actives raise or lower the signal
Read-out in test [1]: Glutamate-cysteine ligase catalytic (GCLC), GCLC (gene 2729)
In words: LTEA_HepaRG_GCLC: Life Technologies and Expression Analysis (LTEA) Assay for Glutamate-cysteine ligase catalytic (GCLC) using HepaRG (AID 2283498). In a few lines:
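HepaRG, 48 h exposure, 8-pt half-log series from 100 uM, 0.5% DMSO vehicle; TaqMan qRT-PCR for GCLC mRNA, housekeeping-normalized; bidirectional curve fit vs DMSO baseline.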

Read-out in test [2]: growth arrest and DNA damage 45 (GADD45G), GADD45G (gene 10912)
Kind of test: LTEA_HepaRG_GADD45G: Life Technologies and Expression Analysis (LTEA) Assay for growth arrest and DNA damage 45 (GADD45G) using HepaRG (AID 2283499). In a few lines:
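Differentiated human HepaRG cells, 48 h post-plating, exposed 48 h in serum-free induction medium to 8 half-log concentrations (top 100 uM, 0.5% DMSO) in duplicate. GADD45G mRNA measured by Fluidigm TaqMan qRT-PCR, normalized to ACTB, GAPDH, POLR2A; bidirectional fit versus DMSO.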

Read-out in test [3]: Glutamate-cysteine ligase regulatory (GCLM), GCLM (gene 2730)
Kind of test: LTEA_HepaRG_GCLM: Life Technologies and Expression Analysis (LTEA) Assay for Glutamate-cysteine ligase regulatory (GCLM) using HepaRG (AID 2283500). Summed up:
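Endpoint is GCLM transcript level by qRT-PCR, normalized to three housekeeping genes, after 48 h chemical exposure of human HepaRG cells (0.5% DMSO vehicle, top 100 uM, half-log dilutions). Fitting was bidirectional relative to DMSO.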

Read-out in test [4]: Glutathione S-transferase M3 (GSTM3), GSTM3 (gene 2947)
Kind of test: LTEA_HepaRG_GSTM3: Life Technologies and Expression Analysis (LTEA) Assay for Glutathione S-transferase M3 (GSTM3) using HepaRG (AID 2283501). Summed up: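 Differentiated human HepaRG cells were exposed in duplicate for 48 h in serum-free induction medium, 8 points from 100 uM top in half-log steps, 0.5% DMSO. GSTM3 mRNA was measured by TaqMan qRT-PCR, normalized to ACTB, GAPDH and POLR2A; bidirectional fit versus DMSO.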

Read-out in test [5]: Heat shock 70 kDa protein 1 (HSPA1A), gene 3303
Kind of test: LTEA_HepaRG_HSPA1A: Life Technologies and Expression Analysis (LTEA) Assay for Heat shock 70 kDa protein 1 (HSPA1A) using HepaRG (AID 2283502). Summed up: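 Cells were plated and cultured for 48 h, then switched to serum-free induction medium. Chemicals were added at eight half-log concentrations up to 100 uM for 48 h. RNA was then isolated and HSPA1A measured by qRT-PCR with bidirectional curve fitting against DMSO.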

Read-out in test [6]: Hypoxia-inducible factor 1-alpha (Homo sapiens) (UniProt Q16665)
Kind of test: LTEA_HepaRG_HIF1A: Life Technologies and Expression Analysis (LTEA) Assay for Hypoxia-inducible factor 1 (HIF1A) Trancription factor using HepaRG (AID 2283503). In a few lines:
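HIF1A transcript level read by qRT-PCR (ACTB, GAPDH, POLR2A normalization) after 48 h chemical exposure of HepaRG cultures. Eight half-log concentrations, top 100 uM, 0.5% DMSO vehicle, duplicates; bidirectional curve fit against DMSO baseline.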

Read-out in test [7]: 3-Hydroxy-3-Methylglutaryl-CoA Synthase 2 (HMGCS2), HMGCS2 (gene 3158)
Kind of test: LTEA_HepaRG_HMGCS2: Life Technologies and Expression Analysis (LTEA) Assay for 3-Hydroxy-3-Methylglutaryl-CoA Synthase 2 (HMGCS2) using HepaRG (AID 2283504). Summed up: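 Human HepaRG cells in serum-free induction medium were exposed in duplicate for 48 h to 8-point half-log series from 100 uM top in 0.5% DMSO. HMGCS2 mRNA measured by TaqMan qRT-PCR, normalised to ACTB, GAPDH, POLR2A; bidirectional fit versus DMSO.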

Read-out in a further test: HGF (gene 3082)
In words: LTEA_HepaRG_HGF: Life Technologies and Expression Analysis (LTEA) Assay for Hepatocyte Growth Facto (HGF) using HepaRG (AID 2283505). In a few lines:
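Differentiated HepaRG cells in serum-free induction medium exposed 48 h in duplicate, 8 half-log concentrations from 100 uM in 0.5% DMSO. HGF mRNA by qRT-PCR, normalised to ACTB, GAPDH, POLR2A; bidirectional fitting.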

Read-out in test [8]: Insulin Like Growth Factor 1 (IGF1), IGF1 (gene 3479)
Kind of test: LTEA_HepaRG_IGF1: Life Technologies and Expression Analysis (LTEA) Assay for Insulin Like Growth Factor 1 (IGF1) using HepaRG (AID 2283506). In a few lines:
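Cells are thawed, plated and cultured 48 h, then exposed in duplicate to chemical (highest 100 uM, half-log steps, 0.5% DMSO) for another 48 h. Total RNA is analysed by Fluidigm qRT-PCR for IGF1 expression relative to vehicle.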

Read-out in test [9]: Intercellular Adhesion Molecule 1 (ICAM1), ICAM1 (gene 3383)
In words: LTEA_HepaRG_ICAM1: Life Technologies and Expression Analysis (LTEA) Assay for Intercellular Adhesion Molecule 1 (ICAM1) using HepaRG (AID 2283507). Summed up: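 Differentiated human HepaRG cells in serum-free induction medium exposed 48 h in duplicate to 8 half-log concentrations (top 100 uM, 0.5% DMSO). ICAM1 mRNA quantified by TaqMan qRT-PCR, normalized to ACTB, GAPDH and POLR2A; bidirectional fitting versus DMSO.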

Read-out in test [10]: Insulin-like growth factor-binding protein 1 (IGFBP1), IGFBP1 (gene 3484)
Kind of test: LTEA_HepaRG_IGFBP1: Life Technologies and Expression Analysis (LTEA) Assay for Insulin-like growth factor-binding protein 1 (IGFBP1) using HepaRG (AID 2283508). In a few lines:
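HepaRG cells, plated 48 h then switched to serum-free induction medium, exposed in duplicate for 48 h to 8-point half-log series from 100 uM in 0.5% DMSO. mRNA measured by qRT-PCR, normalized to ACTB/GAPDH/POLR2A; bidirectional fit versus DMSO.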

Read-out in test [11]: Interleukin 6 (IL6), IL6 (gene 3569)
In words: LTEA_HepaRG_IL6: Life Technologies and Expression Analysis (LTEA) Assay for Interleukin 6 (IL6) using HepaRG (AID 2283509). Summed up:
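qRT-PCR read-out of IL6 transcript, normalized to three housekeeping genes, after 48 h chemical exposure of HepaRG cells; 8-point half-log series, top 100 uM, 0.5% DMSO vehicle. Bidirectional curve fitting against DMSO baseline.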

Read-out in test [12]: Interleukin 6 Receptor (IL6R), IL6R (gene 3570)
Kind of test: LTEA_HepaRG_IL6R: Life Technologies and Expression Analysis (LTEA) Assay for Interleukin 6 Receptor (IL6R) using HepaRG (AID 2283510). Summed up: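 Cells were thawed, plated and cultured 48 h, then medium was changed to serum-free induction medium. Chemicals were added in duplicate (100 uM top, half-log steps, 0.5% DMSO) for 48 h. Lysates were analyzed by qRT-PCR for IL6R expression.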

Read-out in test [13]: Potassium channel subfamily K member 1 (KCNK1), KCNK1 (gene 3775)
In words: LTEA_HepaRG_KCNK1: Life Technologies and Expression Analysis (LTEA) Assay for Potassium channel subfamily K member 1 (KCNK1) using HepaRG (AID 2283511). Summed up:
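HepaRG, 48 h exposure, 8-pt half-log series top 100 uM, 0.5% DMSO vehicle, duplicates. Readout: KCNK1 transcript by qRT-PCR (Fluidigm array), housekeeping-normalized; bidirectional curve fit relative to DMSO baseline.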

Read-out in test [14]: Keratin 19 (KRT19), KRT19 (gene 3880)
Kind of test: LTEA_HepaRG_KRT19: Life Technologies and Expression Analysis (LTEA) Assay for Keratin 19 (KRT19) using HepaRG (AID 2283512). In a few lines:
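Differentiated HepaRG cells in serum-free induction medium, exposed 48 h in duplicate to 8 half-log concentrations up to 100 uM in 0.5% DMSO. KRT19 mRNA by qRT-PCR, normalized to ACTB, GAPDH, POLR2A; bidirectional fit vs DMSO.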

Read-out in test [15]: JUN Transcription Factor, JUN (gene 3725)
Kind of test: LTEA_HepaRG_JUN: Life Technologies and Expression Analysis (LTEA) Assay for JUN Transcription Factor using HepaRG (AID 2283513). Summed up: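 Read-out is JUN transcript level by TaqMan qRT-PCR, normalized to ACTB, GAPDH and POLR2A, after 48 h chemical treatment of HepaRG cells. Concentration-response spanned eight half-log points up to 100 uM in 0.5% DMSO.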

Read-out in test [16]: Lipase C (LIPC), LIPC (gene 3990)
In words: LTEA_HepaRG_LIPC: Life Technologies and Expression Analysis (LTEA) Assay for Lipase C (LIPC) using HepaRG (AID 2283514). In a few lines: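 HepaRG, 48 h exposure, 8-pt half-log series from 100 uM in 0.5% DMSO, duplicates. Readout: LIPC mRNA by Fluidigm qRT-PCR, housekeeping-normalized (ACTB/GAPDH/POLR2A). Gain or loss fitted bidirectionally against DMSO baseline.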

Read-out in test [17]: Lipoprotein lipase (LPL), LPL (gene 4023)
In words: LTEA_HepaRG_LPL: Life Technologies and Expression Analysis (LTEA) Assay for Lipoprotein lipase (LPL) using HepaRG (AID 2283515). Summed up:
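HepaRG, 48 h exposure, 8-pt half-log dilutions from 100 uM, 0.5% DMSO vehicle, duplicates; qRT-PCR (Fluidigm array) of LPL mRNA vs housekeeping genes; bidirectional curve fit relative to DMSO baseline.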

Read-out in test [18]: MicroRNA 122 (MIR122), gene 406906
Kind of test: LTEA_HepaRG_MIR122: Life Technologies and Expression Analysis (LTEA) Assay for MicroRNA 122 (MIR122) using HepaRG (AID 2283516). Note: the transcript read is the microRNA miR-122. Summed up:
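Human liver HepaRG cultures receive test chemicals for 48 h at eight half-log concentrations from 100 uM. Expression is quantified by qRT-PCR with ACTB/GAPDH/POLR2A normalization and fitted bidirectionally against 0.5% DMSO.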

Read-out in test [19]: matrix metalloproteinase-10 (MMP10), MMP10 (gene 4319)
Kind of test: LTEA_HepaRG_MMP10: Life Technologies and Expression Analysis (LTEA) Assay for matrix metalloproteinase-10 (MMP10) using HepaRG (AID 2283517). Summed up:
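Transcript levels come from Fluidigm qRT-PCR normalized to three housekeeping genes, with curves fitted bidirectionally against 0.5% DMSO. Human HepaRG cells were dosed for 48 hours at concentrations up to 100 uM.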

Chain of Hypoxia-inducible factor 1-alpha (Homo sapiens) (Q16665 whole entry, looked up): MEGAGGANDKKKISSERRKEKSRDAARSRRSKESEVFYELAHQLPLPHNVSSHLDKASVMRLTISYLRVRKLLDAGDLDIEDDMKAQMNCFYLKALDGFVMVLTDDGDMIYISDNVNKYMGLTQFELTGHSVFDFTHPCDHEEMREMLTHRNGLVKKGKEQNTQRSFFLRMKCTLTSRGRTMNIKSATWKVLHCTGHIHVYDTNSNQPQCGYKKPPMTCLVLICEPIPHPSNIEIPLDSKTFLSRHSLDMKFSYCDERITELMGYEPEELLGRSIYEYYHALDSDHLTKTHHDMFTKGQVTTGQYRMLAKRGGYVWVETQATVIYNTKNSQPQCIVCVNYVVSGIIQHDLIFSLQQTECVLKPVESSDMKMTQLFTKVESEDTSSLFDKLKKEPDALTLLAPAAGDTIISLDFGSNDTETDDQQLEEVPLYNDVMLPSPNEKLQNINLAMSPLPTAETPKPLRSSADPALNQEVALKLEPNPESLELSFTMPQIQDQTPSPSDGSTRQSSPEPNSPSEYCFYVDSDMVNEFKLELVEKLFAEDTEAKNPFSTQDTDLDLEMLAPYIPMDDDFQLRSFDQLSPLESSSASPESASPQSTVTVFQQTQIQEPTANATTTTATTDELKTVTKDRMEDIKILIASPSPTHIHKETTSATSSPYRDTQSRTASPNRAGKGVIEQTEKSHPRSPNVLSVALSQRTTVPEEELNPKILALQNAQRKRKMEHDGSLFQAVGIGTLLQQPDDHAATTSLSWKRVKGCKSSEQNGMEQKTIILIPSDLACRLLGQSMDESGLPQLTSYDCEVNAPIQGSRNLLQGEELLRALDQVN

For `COC(=O)CCC(=O)OC`, the molecule was called inactive in test [1], in [2], in test [3], in test [4], in test [5] and in test [6]. Further, the molecule was classed as inactive (in test [7]; with HGF (gene 3082); in test [8]; in test [9]; in test [10]; in [11]). Besides, the result in test [12], in test [13], in test [14], in test [15], in [16] and in test [17] was inactive. The molecule was called inactive in [18].
Turning to `CCN(CC)CCOc1ccc(C(=C(Cl)c2ccccc2)c2ccccc2)cc1`, the molecule was classed as inactive (in test [1]; in test [2]; in test [4]; in [5]; in test [6]; in the test with HGF (gene 3082)). Also, the call in test [12], in test [13] and in test [14] was inactive. The AC50 was 78 µM (active) in test [3]; 29.2 µM (active) in test [7]; 13.3 µM (active) in test [8]; 61.2 µM (active) in [10]; 81.8 µM (active) in [11]; 66.2 µM (active) in test [15]. For the same molecule, the AC50 was 24.1 µM (active) in test [16], 17.8 µM (active) in test [17] and 78.8 µM (active) in test [18].
For `NC=O`, the result in test [1], in test [2], in test [3], in [4], in test [5] and in test [6] was inactive. The molecule was classed as inactive (in test [7]; in the test with HGF (gene 3082); in test [8]; in test [9]; in [11]; in test [12]). Moreover, the call in test [13], in test [14], in [15], in [16], in test [17] and in test [18] was inactive.
Consider `CC(C)c1cccc(C(C)C)c1NC(=O)NS(=O)(=O)c1cc(C(C)(C)O)co1`, for which the call in test [1], in [2], in test [3], in test [4], in test [5] and in test [6] was inactive. For the same molecule, the molecule was called inactive (in the test with HGF (gene 3082); in test [10]; in [11]; in test [12]; in [13]; in [14]). Further, the outcome in test [15], in test [16], in test [17] and in test [18] was inactive. Also, the concentration at half-maximal activity (AC50) was 62 µM (active) in test [7] and 50 µM (active) in test [8].
Take `O=C(O)CC(O)(CC(=O)O)C(=O)O`: the call in [1], in test [2], in test [3], in [4], in [5] and in [6] was inactive. Also, the result (in [7]; with HGF (gene 3082); in test [8]; in [9]; in test [11]; in test [12]) was inactive. Moreover, the call in test [13], in test [14], in [15], in test [16], in test [17] and in test [18] was inactive.
As to `O=C1c2c(O)cccc2Cc2cccc(O)c21`, the molecule was called inactive in [1], in [2], in test [3], in test [4], in [5] and in [6]. In addition, the molecule was classed as inactive (in test [7]; in the test with HGF (gene 3082); in test [8]; in test [10]; in test [11]; in test [12]). For the same molecule, the molecule was classed as inactive in test [13], in test [14], in test [15], in test [16], in test [17] and in test [18].
On to `CC(C)(C)c1ccccc1`, for which the outcome in [1], in test [2], in test [3], in test [4], in test [5] and in test [6] was inactive. Further, the molecule was called inactive (in test [7]; with HGF (gene 3082); in test [8]; in [9]; in test [11]; in test [12]). Further, the call in [13], in [14], in test [15], in test [16], in test [17] and in test [18] was inactive. In addition, the molecule was called inactive in test [19].

Values taken from PubChem BioAssay (EPA / NIEHS).
